Data from PubChem BioAssay (Tox21).
“And” between values parts separate entries of the source, which are not always exact repeats. Identical values can stand only once. Results filed as inconclusive are left out. A number with no mark means an inactive call. The source made the active and inactive calls. The call rests on the fitted dose curve; in most records, active means well fitted cell-killing curve with a large enough effect in the repeat runs; inconclusive means weak or mixed curves, or effect the other way; inactive means flat fitted curve, though single readings scatter.

Test: qHTS assay to identify small molecule agonists of the estrogen receptor beta (ER-beta) signaling pathway - cell viability counter screen (AID 1259380); further: nearly all actives have a fitted effect of over 30% in size
Conditions: ER-beta-bla HEK293T viability, CellTiter-Glo luminescence, 16 h; series mostly up to 92.4 µM; activity change, negative = cytotoxicity: at the top concentration
Text: National Center for Advancing Translational Sciences [NCATS]
NIH Chemical Genomics Center [NCGC]
U.S. Environmental Protection Agency [EPA]
National Institutes of Environmental Health Sciences [NIEHS]
National Toxicology Program [NTP]
U.S. Food and Drug Administration [FDA]
Estrogen receptor (ER), a nuclear hormone receptor, plays an important role in development, metabolic homeostasis and reproduction. Two subtypes of ER, ER-alpha and ER-beta, have similar expression patterns with some uniqueness in both types. Endocrine disrupting chemicals (EDCs) and their interactions with steroid hormone receptors like ER causes disruption of normal endocrine function. To identify the compounds that activate ER signaling, an ER beta-UAS-bla GripTite cell line (Life Technologies, Madison, WI, USA) containing a beta-lactamase reporter gene under the control of an UAS response element was used to screen Tox21 10K compound library. The cytotoxicity of the Tox21 compound library against the ER-beta-bla cell line was tested in parallel by measuring the cell viability using CellTiter-Glo assay in the same wells.
Tox21 Assay Protocol Summary:
ER-beta-UAS-bla HEK293T cells were dispensed at 2,000 cells/5 uL of assay medium containing 2% charcoal stripped FBS per well into black wall/clear-bottom 1536-well plates using a Multidrop Combi (ThermoFisher Scientific, Waltham, MA) dispenser. After the assay plates were incubated at a 37C and 5% CO2 for 6 hr, 23 nL of compounds dissolved in DMSO, positive controls or DMSO only was transferred to the assay plate by a Pintool station (Kalypsys, San Diego, CA). The plates were incubated at 37C and 5% CO2 for 16 hr. Then 1 uL of LiveBLAzerTM B/G FRET substrate was added using a BioRAPTR FRD (Flying Reagent Dispenser, Aurora Discovery, San Diego, CA) and then the plates were incubated at room temperature for 2 hours, and fluorescence intensity was measured by an Envision plate reader (PerkinElmer, Shelton, CT). For cell viability readout that measures cytotoxicity, 4 uL/well of CellTiter-Glo reagent was added into the assay plates using a FRD. After 30 min incubation at room temperature, the luminescence intensity in the plates was measured using a ViewLux (PerkinElmer) plate reader.
On the % scale 0 is the no-effect control and ±100 the full control effect; potency means the concentration at half of the fitted maximal effect.

First: FC(F)OC(F)(F)C(F)Cl (stereo not given)
Second: O=C(O)C(F)(F)C(F)(F)C(F)(F)C(F)(F)C(F)(F)F
The “activity change, negative = cytotoxicity” value of the first is higher: 13.1% for the first, -4.58% for the second.

First: C1CS1
Second: O=C=NC1CCCCC1
The “activity change, negative = cytotoxicity” value of the first is lower: 1.48% for the first, 2.89% for the second.

First: Cc1ccccc1
Second: CC(C)OC(=O)Cc1ccccc1
The “activity change, negative = cytotoxicity” value of the first is higher: 5.25% for the first, -5.25% for the second.

Going from `CC(C)C1(C)N=C(c2ncccc2C(=O)O)NC1=O` (stereo not given) to `O=C(O)CCCOc1ccc(Cl)cc1Cl`, the “activity change, negative = cytotoxicity” value falls from 0.733% to -11.7%.

Compared with `C=CC(=O)OCC`, `C=CC(C)(CCC=C(C)C)OC(=O)c1ccccc1N` (stereo not given) is lower in “activity change, negative = cytotoxicity” value: 2.08% for the first, 1.79% for the second.

First: CCCN(CCOc1c(Cl)cc(Cl)cc1Cl)C(=O)n1ccnc1
Second: CCCN(CCC)c1c([N+](=O)[O-])cc(C(C)C)cc1[N+](=O)[O-]
The “activity change, negative = cytotoxicity” value of the first is higher: -1.31% for the first, -14.7% for the second.

First: O=C([O-])c1ccccn1.O=C([O-])c1ccccn1.O=C([O-])c1ccccn1.[Cr+3]
Second: c1ccc2c(c1)-c1cccc3cccc-2c13
The “activity change, negative = cytotoxicity” value of the first is higher: 0.398% for the first, -20.3% for the second.

Going from `COP(=O)(OC)OC(Br)C(Cl)(Cl)Br` (stereo not given) to `O=C(O)C(Cl)(Cl)Br`, the “activity change, negative = cytotoxicity” value rises from -4.29% to 7.18%.

Going from `Cc1ccc2c(C)cccc2c1` to `Nc1ccc2c(c1)Cc1ccccc1-2`, the “activity change, negative = cytotoxicity” value falls from 0.884% to -13.6%.

Going from `N#CC(C#N)=C(C#N)C#N` to `NNCCO`, the “activity change, negative = cytotoxicity” value falls from 0.902% to 0.084%.

Compared with `CCOC(=O)NC(O)C(Cl)(Cl)Cl` (stereo not given), `CC(C)(C)NCC(O)c1ccccc1Cl` (stereo not given) is lower in “activity change, negative = cytotoxicity” value: 14.1% [at 42.5 µM] for the first, 2.13% [at 42.5 µM] for the second.

First: CC[N+]1(CCOC(=O)C(O)(c2ccccc2)c2ccccc2)CCCCC1
Second: C[N+]1(CCF)[C@@H]2CC[C@H]1CC(OC(=O)C(O)(c1ccccc1)c1ccccc1)C2 (stereo not given in full)
The “activity change, negative = cytotoxicity” value of the first is lower: 0.327% [at 42.5 µM] for the first, 0.523% [at 42.5 µM] for the second.

First: CCN(C(C)=O)c1cccc(-c2ccnc3c(C#N)cnn23)c1
Second: C=CCN1C[C@H](C)N([C@H](c2ccc(C(=O)N(CC)CC)cc2)c2cccc(OC)c2)C[C@H]1C
The “activity change, negative = cytotoxicity” value of the first is higher: 4.39% [at 42.5 µM] for the first, -14.3% [at 42.5 µM] for the second.

Going from `COc1ccccc1N1CCNCC1` to `C[C@]12CC[C@H]3[C@@H](CCC4=CC(=O)CC[C@@H]43)[C@@H]1CC[C@@H]2OC(=O)CCc1ccccc1`, the “activity change, negative = cytotoxicity” value falls from 6.7% [at 42.5 µM] to -5.96% [at 42.5 µM].

Compared with `CC(CC(C(N)=O)(c1ccccc1)c1ccccc1)N(C)C` (stereo not given), `CCCC[N+]1(C)[C@@H]2CC(OC(=O)[C@H](CO)c3ccccc3)C[C@H]1[C@@H]1O[C@@H]12` (stereo not given in full) is higher in “activity change, negative = cytotoxicity” value: 0.0057% [at 42.5 µM] for the first, 0.726% [at 42.5 µM] for the second.

For `COc1cc(CC#N)cc(OC)c1OC`, the “activity change, negative = cytotoxicity” value was 6.23% [at 42.5 µM].

With `C[Si](Cn1cncn1)(c1ccc(F)cc1)c1ccc(F)cc1` the Potency was “inactive”.
For `Nc1ccccc1C(=O)OCCc1ccccc1`, the Potency was 9.73 µM (active) and 7.7 µM (active).
With `CC(C)[C@@H](C(=O)O[C@@H](C#N)c1cccc(Oc2ccccc2)c1)c1ccc(Cl)cc1` the Potency was “inactive”.
With `c1ccc2sc(SNC3CCCCC3)nc2c1` the Potency was “inactive”.
In the case of `CCCCCCCCCCCC[N+](C)(C)CCOc1ccccc1`, the Potency is reported as 21.7 µM (active) and 11.9 µM (active).
In the case of `CN1C[C@H](C(=O)N[C@]2(C)O[C@@]3(O)[C@@H]4CCCN4C(=O)[C@H](Cc4ccccc4)N3C2=O)C=C2c3cccc4[nH]cc(c34)C[C@H]21`, the Potency is reported as 21.8 µM (active) and 7.16 µM (active).
In the case of `C[CH2][Hg][S]c1ccccc1C(=O)O`, the Potency is reported as 2.17 µM (active) and 5.31 µM (active).
In the case of `CCCCCCCCn1sccc1=O`, the Potency is reported as 30.7 µM (active) and 28.6 µM (active).

For `C[C@H]1[C@@H]2Cc3ccc(O)cc3[C@@]1(C)CCN2C`, the “activity change, negative = cytotoxicity” value was -2.7% [at 240 µM].
